# In PubChem BioAssay (EPA / NIEHS):
# Inconclusive results are not listed. Activity calls are given as the source filed them. The calls were made as follows: active = hit-call score of the fitted dose curve at least 0.9, where 1 is the maximum; inconclusive = response in the unintended direction; inactive = score below 0.9.
# How the values were obtained:
# [1] = Tanguay_ZF_120hpf_ActivityScore_legacy: (Legacy) Oregon State University Tanguay Lab 120 Hour Post-fertilization zebrafish Assay Score for Activity (AID 2283742);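 as to AC50: dechorionated Tropical 5D wild-type zebrafish embryos held singly per well; static exposure from 6 hpf until 120 hpf at 28 °C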
# How it was run: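 Embryos are staged, enzymatically dechorionated at 4 hpf, placed individually at 6 hpf, then held in test chemical (0.64% DMSO) at 28C until 120 hpf. Mortality and malformations are scored by brightfield, with non-mortality endpoints skipped for dead embryos.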
# [2] = tested on: Thyroperoxidase (TPO), gene 445522; assay: CCTE_Simmons_GUA_TPO: CCTE's Guaiacol Assay for Thyroperoxidase (TPO) Inhibition, Simmons Lab (AID 2283750)
# How it was run: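 Porcine thyroid microsomes (25 ug) in 200mM potassium phosphate, preincubated 30 s at 37C with compound (8 concentrations, 5 nM–87.5 uM) and 35mM guaiacol; 1mM H2O2 starts reaction. Absorbance change at 450nm over first 80 s; loss of signal versus DMSO, three replicates.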
# [3] = ArunA_CellTiter_hNC: Viability Assessment in the ArunA Biomedical's Oris Neural Crest (hNC) Cell Migration Assay (AID 2283752)
# How it was run: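 Human H9-derived neural crest stem cells were plated at 60,000 per well on Matrigel in growth medium with LIF and bFGF, incubated 16 h at 37C, then exposed to chemical for 72 h. Viability was read with CellTiter Aqueous One as loss of signal versus DMSO.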
# [4] = ArunA_CellTiter_hNP: Viability Assessment in the ArunA Biomedical's Oris Neural Crest (hNC) Cell Migration Assay (AID 2283753)
# How it was run: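 H9-derived hNP1 neuroprogenitors, 60,000/well on Matrigel, cultured 16 h, then 72 h chemical exposure in test medium. Cell titer via CellTiter Aqueous One; positive-direction fit vs DMSO.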
# [5] = ArunA_Migration_hNP: ArunA Biomedical's Oris Neuroprogenitor (hNP) Cell Migration Assay (AID 2283754)
# How it was run: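 Human H9-derived hNP1 neuroprogenitors on Matrigel with LIF/bFGF, plated around seeding stoppers for 16 h at 37C; stoppers removed at start of 72 h chemical exposure. Calcein-AM staining, fluorescence 494/517 nm in detection zone; loss-of-signal vs DMSO; cytochalasin D control.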
# [6] = ArunA_Migration_hNC: ArunA Biomedical's Oris Neural Crest (hNC) Cell Migration Assay (AID 2283755)
# How it was run: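 Human H9-derived neural crest stem cells, 60,000/well on Matrigel, 16 h at 37C, then 72 h chemical exposure after seeding-stopper removal. Migration into detection zone read as calcein-AM fluorescence (ex494/em517), relative to DMSO.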
# [7] = ArunA_NOG_NucleusCount: ArunA Biomedical's Neurite Outgrowth (NOG) Assay for Nucleus Count (AID 2283756)
# How it was run: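 Human H9-derived differentiated neurons were exposed for 48 h right after seeding. Hoechst-stained nuclei gated by size and intensity were counted by automated high-content imaging as viable neurons. Loss of signal vs DMSO.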
# [8] = ArunA_NOG_NeuriteLength: ArunA Biomedical's Neurite Outgrowth (NOG) Assay for Neurite Length (AID 2283757)
# How it was run: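 Differentiated human H9-derived neurons were exposed for 48 h from seeding, then stained with Hoechst and βIII-tubulin. Automated high-content imaging gave total neurite length per valid neuron, counting processes >10 um. Loss of signal was scored versus DMSO.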
# [9] = ArunA_NOG_NeuritesPerNeuron: ArunA Biomedical's Neurite Outgrowth (NOG) Assay for Neurites Per Neuron (AID 2283758)
# How it was run: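 Differentiated human H9-derived neurons exposed to chemicals for 48 h from seeding, then stained with Hoechst and βIII-tubulin/DyLight 488. Automated imaging counted neurites (processes >10 um) per valid neuron; loss of signal versus DMSO scored.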
smiles,measurement,setting,value
CNCc1cc(F)ccc1Oc1ccc(Cl)c(Cl)c1,outcome,[1],inactive
CCOC(=O)C(C)(C)Oc1ccc(Cl)cc1,AC50,[1],37.7 µM (active)
CCCCCC(=O)O,outcome,[1],inactive
Cc1ccc(C)c(C)c1,outcome,[1],inactive
NCCO,outcome,[1],inactive
COc1cc(-c2nc(NC(=O)c3cc4cc(C)cc(C)c4n3CC(=O)O)sc2CCC2CCCCC2)c(OC)cc1Cl,outcome,[1],inactive
O=C(O)CCCCC(=O)O,outcome,[1],inactive
CC(=O)OCCOCCOCCOC(C)=O,outcome,[1],inactive
CN1CCCC1=O,outcome,[1],inactive
CCCCCCCCCCO,outcome,[1],inactive
COCCOCCOC,outcome,[1],inactive
Cc1ccc2ncccc2c1,outcome,[1],inactive
CC(CO)OC(C)CO (stereo unspecified) (tested in a mixture with another compound),outcome,[1],inactive
CC(C)c1ccc(C(=O)N=C(N)N)cc1S(C)(=O)=O,outcome,[1],inactive
Cc1ccc(C)c(O)c1C,outcome,[1],inactive
same,outcome,[2],inactive
Cc1ccc(C(C)C)c(O)c1,outcome,[1],inactive
C1CCC(SSC2CCCCC2)CC1,outcome,[1],inactive
CCCCCCCC=O,outcome,[1],inactive
CC1(C)NC(=O)NC1=O,outcome,[1],inactive
Cc1ccc(N(C)C)cc1,outcome,[1],inactive
same,AC50,[2],95.1 µM (active)
CCCCN(CCCC)CCCC,outcome,[1],inactive
CCCCCCOCCO,outcome,[1],inactive
CCCCC(CC)COC(=O)CC(C(=O)OCC(CC)CCCC)S(=O)(=O)O (stereo unspecified),outcome,[1],inactive
same,outcome,[3],inactive
same,AC50,[4],7.54 µM (active)
same,AC50,[5],77.9 µM (active)
same,AC50,[6],28.7 µM (active)
same,outcome,[7],inactive
same,outcome,[8],inactive
same,outcome,[9],inactive
O=c1c(O)c(-c2ccc(O)c(O)c2)oc2cc(O)cc(O)c12,outcome,[1],inactive
same,outcome,[3],inactive
same,AC50,[4],3.88 µM (active)
same,AC50,[5],3.08 µM (active)
same,AC50,[6],2.36 µM (active)
same,AC50,[8],9.45 µM (active)
same,AC50,[9],7.94 µM (active)
CCCCCCCCCCCCCCCCCC(=O)O,outcome,[1],inactive
CC(=O)OC/C=C(\C)CCC=C(C)C,outcome,[1],inactive
O=[N+]([O-])C(CO)(CO)CO,outcome,[1],inactive
COc1cc(S(=O)(=O)O)c(C)cc1N=Nc1c(O)ccc2cc(S(=O)(=O)O)ccc12,outcome,[1],inactive
CCCc1cc(=O)[nH]c(=S)[nH]1,outcome,[1],inactive
same,outcome,[5],inactive
same,outcome,[6],inactive
same,outcome,[7],inactive
same,outcome,[8],inactive
same,outcome,[9],inactive
Cc1cc(=O)[nH]c(=S)[nH]1,outcome,[1],inactive
same,AC50,[2],7.71 µM (active)
CCCCc1ccc2c(n1)[C@@H](c1ccc(OC)cc1C[C@H](C)C(=O)O)[C@H](C(=O)O)[C@H]2c1ccc2c(c1)OCO2,outcome,[1],inactive
same,outcome,[3],inactive
same,outcome,[4],inactive
same,outcome,[5],inactive
same,outcome,[6],inactive
same,outcome,[7],inactive
CCc1c(C(=O)NN2CCCCC2)nn(-c2ccc(Cl)cc2Cl)c1-c1ccc(Br)cc1,AC50,[1],39.9 µM (active)
CCCCCCC(=O)OCC,outcome,[1],inactive
Cc1cccc(C)c1O,outcome,[1],inactive
same,outcome,[2],inactive
FC(F)(F)C(F)(F)C(F)(F)C(F)(F)C(F)(F)C(F)(F)CCI,outcome,[1],inactive
OC[C@@H](O)[C@@H](O)[C@H](O)[C@H](O)CO,outcome,[1],inactive
same,outcome,[3],inactive
same,AC50,[4],80.6 µM (active)
same,outcome,[6],inactive
same,AC50,[7],50 µM (active)
same,outcome,[9],inactive
O=C(N[C@@H](Cc1ccccc1)[C@@H](O)C(=O)N1C[C@@H](O)[C@@H](O)C1)c1cc2cc(Cl)ccc2[nH]1,outcome,[1],inactive
CCNc1cccc(C)c1,outcome,[1],inactive
same,outcome,[2],inactive
